# Target: Large ribosomal subunit protein eL13A (UniProt Q12690)
# Assay: cross-link between two proteins; cross-linking mass spectrometry
# Chain of Large ribosomal subunit protein eL13A (Q12690 whole entry): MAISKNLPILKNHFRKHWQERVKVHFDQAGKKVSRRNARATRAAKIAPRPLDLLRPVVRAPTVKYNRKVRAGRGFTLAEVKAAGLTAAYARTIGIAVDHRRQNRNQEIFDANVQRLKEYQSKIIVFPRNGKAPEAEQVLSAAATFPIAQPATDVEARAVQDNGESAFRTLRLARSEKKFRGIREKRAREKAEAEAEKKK
substance,measurement,value
"Large ribosomal subunit protein uL29A, P0CX84",listed as a hit,yes
"Large ribosomal subunit protein eL36B, O14455",listed as a hit,yes
